Assay results: PubChem BioAssay AID1508600 (Functional Genomics Laboratory (NCATS/FGL), 2020)
In all, about 53,000 sequences went through this assay and about 3,700 (7%) were called active. Shown is part of a subset that was picked to be rich in actives. Values without a mark were called inactive.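 How the source made its calls: active means gene knockdowns whose robust z-score for IL-1 alpha signal is at least 2 or at most -2, so actives lie on both sides; inactive means the rest.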

assay: Components of the Cytosolic LPS Sensing Pathway: Gene Identification via Genome-wide siRNA Screen; conditions: RAW264.7 macrophages, IL-1a HTRF, actives lie on both sides, screened at 100 nM (by protocol), cells primed 5 h with Pam3CSK4 first;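 further: robust z of the log signal after scaling to non-targeting control siRNA wells of the plate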
Outline: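 Knockdown: 100 nM siRNA, 48h, RAW264.7. Stimulation: Pam3CSK4 5 h, then LipidA via TransIT-TKO 24 h. Output: supernatant IL-1a HTRF, negative-control-normalized, log robust z-score; viability by CellTiter-Glo.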

Row | Sequence | z-score
1 | GCAAGAAGCCUGCCAAUAUTT against Etd | 2.05 (active)
2 | GGACAGAGUUUUCAUUUUGTT against Rptn | -1.51
3 | GGUUAUUCAAAAAUGCAACTT against Rcor1 | -0.559
4 | GGUACAAAAUGGCUUGUUGTT against Tmem215 | 2.53 (active)
5 | GGCUCUGCCAUUUUCCCUUTT against F12 | -1.24
6 | GGAAGACUUUGGCUUUGAATT against Tfpt | -0.165
7 | GGAUCUGAAGGAAUACUUUTT against Lmf1 | 1.69
8 | GGCAAUGGCACUGAAGUCATT against Olfr994 | -0.0376
9 | GGUUAUUCUCAUUUCGGAUTT against Phospho1 | 1.53
10 | GGUCUGGAUGCUUUAGAAUTT against Fam114a1 | -0.373
11 | GCCGGAUAACAUCAGACACTT against Rmnd1 | -0.146
12 | GGAGCGCGUGAAACUGUCUTT against Fbxw4 | -0.752
13 | GCUGGAAUACGGAAAAUGGTT against Gbe1 | -1.56
14 | UAUUUCUCCCUUGCUGGUATT against Gm5168 | 1.18
15 | GGAGAAAAGCAAUAAUGAATT against Klf12 | -1.07
16 | GUUACAAAACAUCGGUGGGTT against Vsig2 | 1.06
17 | GCUCUAUGAGAGUAUAUUATT against Tamm41 | -0.495
18 | GGCUCAAGACUUAAAUUCATT against Olfr1100 | 0.437
19 | GGCUAAAGACCAGUAUUUGTT against Cdh7 | 2.47 (active)
20 | GCGGCUCAAACUCAUUUUGTT against Gm4841 | 1.21
21 | GCUCAUUGCACUAAAAGACTT against Tnnt1 | -1.92
22 | GGGCUUUCUCAGAAAAGAATT against Olfr508 | -1.29
23 | GGUAGUUCAGAUCUGAUUUTT against Svep1 | 0.599

Row | Sequence | z-score
24 | GCCUUCCUCCGUUAAUCCATT against Kank2 | 0.844
25 | GGAUUUCGAGAAAAUCAACTT against Kctd4 | -0.225
26 | GGUCGUAAGACAGUUGUCCTT against 4932438H23Rik | -0.715
27 | CCUUACCCUGUUAUACAAGTT against Hirip3 | 2.69 (active)
28 | CGUACACCGUAUUCAUGACTT against Rapgef5 | 3.6 (active)
29 | GGAAAUGCUCCUCUAGGAUTT against Ppcs | 0.039
30 | GGACAUGAACCUCUUCAAATT against Fads2 | 0.632
31 | GGAACGAGAAUCGGAGAUGTT against Mapk8ip3 | 2.92 (active)
32 | GGUAGACGGAAUCUAUUUATT against Kcnj15 | -1.31
33 | CCAGUUUGGUAAUCAUGAATT against Cyb561d2 | -0.244
34 | GGCAUGAAUAUGCAUUUAGTT against Arrdc3 | -3.65 (active)
35 | GCCAAGCUUACUCAGAUUUTT against Mslnl | 2.45 (active)
36 | GCAUAUGGAUAAGAUUGUUTT against Efr3a | -0.363
37 | GCAGCCAUACAGCUUAUAUTT against Cyb561d2 | 0.382
38 | GGUUGUAAGGAACUCUUGGTT against Slc22a29 | -0.628
39 | GCUAAACAUAAAAAUCGACTT against Garre1 | -1.27
40 | GCAAAUGAAUCAUGGGUGGTT against Rnf141 | 0.116
41 | GGAUGAAAACACUGAAUACTT against Olfr644 | -0.714
42 | GCCUUCCAGUCAGUGAAAUTT against Foxn1 | -0.174
43 | GGGUUCUGGGAAGGUAUAUTT against Olfr705 | -2.54 (active)
44 | GGCACUCCCUAAUGAACUCTT against Adck5 | 1.42
45 | CGUUUGCUCUAAAGCCAGGTT against Smagp | 0.886
46 | GGAACUUUAUGUCUCCUACTT against Lrrc56 | -0.988

Row | Sequence | z-score
47 | CGACUAUCAGCAGCUGAAGTT against Igf1r | 5.27 (active)
48 | GGCUGAUGUGAUGAUUGUATT against Ndufs7 | 2.3 (active)
49 | GGUGAAUUUCCUUCUACAUTT against Tas1r1 | -1.56
50 | CGAGGAGCCUGAAAUAUGGTT against Exosc2 | -2.42 (active)
51 | CCAAUCUUAGUCAUCCAUUTT against Foxo6 | -2.27 (active)
52 | GGAUUUAAGUGCCCGGUAUTT against Znrf2 | 1.34
53 | GGAGAAGCUAAGAAACGAGTT against Acyp2 | -0.696
54 | GGAGACUCCAUACCAGUGUTT against Zfp329 | 1.78
55 | GGGAUAGCAAGACUUUCACTT against C5ar1 | 0.194
56 | GCUAGGAACGAGGAGCUAATT against Prrt3 | 1.07
57 | GGCGUGUGCAAGAAAAUCGTT against Cacng3 | 2.53 (active)
58 | GCUUCAUCGAACAAGUCGCTT against Pcbd1 | 0.715
59 | GAGAAACUAUGGCUGAAAATT against Klk1 | 0.439
60 | GGCUUUGAUGUCAGCACUGTT against Ngrn | 0.247
61 | GGUGUCAACUUUAUUCUUUTT against Rab1a | 0.813
62 | CCUUAGGAUUUGAACGCGUTT against Cutc | -0.554
63 | GCACUUUAAGAGACAAUGUTT against Gpr63 | 0.302
64 | GGAGUUCUUGGUCUCUUUGTT against Fam214a | -0.124
65 | CCAAUUUACGACAAAUCGUTT against Entpd4 | -0.56
66 | GCCUGCUUAAGCUACUUAUTT against Fam210b | -1.04
67 | GGCUGUUUUUGCCGGUAUCTT against Teddm3 | 1.58
68 | GGAGUGCAGUACAAAGGACTT against Ahsa1 | 0.872
